Results filed as inconclusive are left out. Unmarked numbers belong to inactive results. Active and inactive are the calls of the source. Calls follow the shape of the full dose curve; tested in HEK293 reporter line.
Assay: qHTS for Inhibitors of the Functional Ribonucleoprotein Complex (vRNP) of Lassa (LASV) Arenavirus: LASV Primary Screen - GLuc reporter signal (AID 1347082); also: nearly all actives have a fitted effect of over 60% in size
Details: LASV minigenome vRNP, Gaussia luciferase reporter; series mostly up to 57.5 µM; activity change, negative = inhibition: at the top concentration
% is scaled to controls: 0 for no effect and ±100 for the full control effect.

Row | SMILES | Potency | activity change, negative = inhibition
1 | CC(C)c1ccc2oc3nc(N)c(C(=O)O)cc3c(=O)c2c1 | inactive | –
2 | O=C(Oc1ccccc1)c1ccccc1O | – | 0.0274%
3 | NC(=O)c1ncn([C@@H]2O[C@H](CO)[C@@H](O)[C@H]2O)c1O | inactive | –
4 | COc1ccc(C2C(=O)c3ccccc3C2=O)cc1 | – | 4.55%
5 | NCCNCCNCCNCCN | – | -3.37% [at 11.5 µM]
6 | NC(=S)N/N=C/c1cccnc1 | – | -8.61%
7 | CCCc1nn(C)c2c(=O)[nH]c(-c3cc(S(=O)(=O)N4CCN(C)CC4)ccc3OCC)nc12 | inactive | –
8 | CC(=O)O[C@@H]1C(=O)O[C@@H]2[C@H]1OC(=O)[C@@H]2OC(C)=O | – | -2.82%
9 | Cc1cccn2c(=O)c(-c3nnn[nH]3)cnc12 | – | -4.54% [at 24.7 µM]
10 | CCOC(=O)/C=C(C)/C=C/C=C(C)/C=C/c1c(C)cc(OC)c(C)c1C | – | -15.6%
11 | CN[C@@H]1[C@H](O)[C@H](NC)[C@H]2O[C@@]3(O)C(=O)C[C@@H](C)O[C@H]3O[C@@H]2[C@H]1O | – | -2.54%
12 | Cn1cc(S(C)=O)c(=O)c2ccc(F)cc21 (stereo unspecified) | – | 4.72%
13 | CC(N)CCCC(C)(C)O (stereo unspecified) | – | -6.71%
14 | C=CCN1CCc2nc(N)sc2CC1 | – | -1.61%
15 | Nc1ccc(S(=O)(=O)Nc2ccccn2)cc1 | inactive | –
16 | CC(=O)Nc1ccc(C(=O)O)cc1 | inactive | –
17 | CC(=O)OCC(=O)[C@H]1CC[C@H]2[C@@H]3CCC4=CC(=O)CC[C@]4(C)[C@H]3CC[C@]12C | – | 3.06%
18 | C[C@H]1C[C@@H]2[C@H]([C@@H](O)C[C@@]3(C)[C@H]2CC[C@]3(O)C(=O)CO)[C@@]2(C)C=CC(=O)C=C12 | – | 33.7%
19 | NC(=O)CC[C@@H]1NC(=O)[C@H](Cc2ccccc2)NC(=O)[C@H](Cc2ccc(O)cc2)NC(=O)CCSSC[C@@H](C(=O)N2CCC[C@H]2C(=O)N[C@@H](CCCN=C(N)N)C(=O)NCC(N)=O)NC(=O)[C@H](CC(N)=O)NC1=O | – | -7.34%
20 | Cc1oc(=O)oc1CN1CCN(c2cc3c(cc2F)c(=O)c(C(=O)O)c2n3C(C)S2)CC1 (stereo unspecified) | inactive | –
21 | N#CCC(=O)NN | – | 1.46%
